# Test results published in PubChem BioAssay AID488969 (Vanderbilt High Throughput Screening Facility, 2010).
# Over roughly 110,000 compounds, “z-score” has its median near -0.1; the highest 2% begin near 2. Only a selection was taken, and the highest values are over-represented in it overall. Calls of active or inactive are those of the source.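 The calls were made as follows: active = z-score in the third read window above 3 or below -3; inactive = the rest.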
# Molecular target: Metabotropic glutamate receptor 8 (Rattus norvegicus) (UniProt P70579)
# Experiment: mGluR8 Gi/Go-coupled signaling modulation – cell-based, rat, thallium flux, HTS, primary screen (AID 488969)
# Details: HEK293 rat mGluR8, GIRK (G protein-gated inwardly rectifying potassium channel) thallium flux, FluoZin2; at 10 µM; stronger effect = higher value; submaximal glutamate (EC20) added with thallium
# Sequence of Metabotropic glutamate receptor 8 (Rattus norvegicus) (P70579 whole entry, looked up): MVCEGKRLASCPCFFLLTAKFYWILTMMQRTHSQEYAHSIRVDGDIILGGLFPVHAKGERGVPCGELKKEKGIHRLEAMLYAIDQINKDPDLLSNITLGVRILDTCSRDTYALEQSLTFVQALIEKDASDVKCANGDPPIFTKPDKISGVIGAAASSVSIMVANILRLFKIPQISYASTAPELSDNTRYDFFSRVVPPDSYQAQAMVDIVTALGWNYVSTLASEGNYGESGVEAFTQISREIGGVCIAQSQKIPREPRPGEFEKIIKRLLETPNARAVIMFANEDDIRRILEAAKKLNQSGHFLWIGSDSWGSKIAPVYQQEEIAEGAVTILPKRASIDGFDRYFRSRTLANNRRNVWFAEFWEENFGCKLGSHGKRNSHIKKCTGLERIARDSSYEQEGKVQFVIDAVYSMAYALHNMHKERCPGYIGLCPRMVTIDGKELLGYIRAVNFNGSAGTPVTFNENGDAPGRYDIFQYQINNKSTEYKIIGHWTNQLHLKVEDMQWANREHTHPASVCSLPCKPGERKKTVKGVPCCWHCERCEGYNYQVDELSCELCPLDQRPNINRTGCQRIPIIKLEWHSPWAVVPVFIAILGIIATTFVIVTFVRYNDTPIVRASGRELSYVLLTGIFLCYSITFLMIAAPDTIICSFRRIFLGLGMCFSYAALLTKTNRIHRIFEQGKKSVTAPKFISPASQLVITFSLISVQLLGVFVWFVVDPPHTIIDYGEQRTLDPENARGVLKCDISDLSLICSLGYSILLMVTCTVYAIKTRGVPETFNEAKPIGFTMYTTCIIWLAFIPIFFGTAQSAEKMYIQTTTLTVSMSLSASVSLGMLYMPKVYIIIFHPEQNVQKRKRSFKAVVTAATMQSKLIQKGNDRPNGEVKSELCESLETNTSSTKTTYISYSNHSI
row,Compound,z-score
1,Cc1ccc(N2C(=O)c3ccccc3C2Nc2ccccc2)nc1 (stereo not drawn),-0.424
2,N#Cc1c(N2CCN(C(=O)c3ccccc3Cl)CC2)nc(-c2ccccc2)c2c1CCCC2,-0.453
3,CC(=O)Nc1nc(-c2cccs2)cs1,-0.281
4,CCC1(C)CC(c2nc(-c3ccc(OC)cc3)cs2)CCS1 (stereo not drawn),-0.645
5,CC1CCN(c2ccc(/C=N/n3nnnc3N)cc2[N+](=O)[O-])CC1,3.58 (active)
6,CCc1cc(C(=O)OC)c(NC(=O)CCC(=O)O)s1,-0.105
7,CCn1c(SCc2nc(-c3ccccc3)no2)nc2ccccc21,3.16 (active)
8,CCCCOc1ccc(-c2nnn(CC(=O)NCc3ccco3)n2)cc1,2.02
9,Cc1cccc(C(=O)NC(=S)NNC(=O)Cc2ccccc2)c1,1.8
10,Cc1cccc(CSc2ncc(CO)n2C)c1,0.12
11,Cc1ccc(OCC(=O)N2CCc3ccccc32)cc1,-0.113
12,CC(=O)c1ccc(Cc2ncc(C(F)(F)F)cc2Cl)s1,-0.823
13,CCN=C1SCC(=O)N1c1ccc(OC)cc1,-0.307
14,CCNC(=O)C1CCCN1S(=O)(=O)c1ccc(OC)cc1 (stereo not drawn),0.787
15,COc1ccc(OC)c(NC(=S)NCCC(c2ccccc2)c2ccccc2)c1,-0.202
16,Cc1cc(C)c2nc(SCC(=O)NCCC3=CCCCC3)cc(C)c2c1,3.98 (active)
17,O=C(NCc1ccccc1)c1cnc2n(c1=O)CCS2,-0.0906
18,CN(C(=O)COC(=O)CNC(=O)c1sc2ccccc2c1Cl)c1ccccc1,-0.854
19,COC(=O)c1cc2c(s1)-c1ccccc1OC2,-0.0119
20,COc1ccc(OC)c(-c2c[n+](=O)c3c(n2[O-])CCCC3)c1,0.0184
21,CCCn1nc(CC(=O)OCC)c2ccccc2c1=O,0.73
22,CCOc1ccc(C(=O)NC(Cc2ccccc2)C(=O)OC)cc1 (stereo not drawn),-0.262

row,Compound,z-score
1,Cc1cnc(NC(=O)CSc2ncn(-c3ccccc3)n2)s1,-0.143
2,S=C(Nc1ccccc1)Nc1nc2ccccc2n1CCOc1ccc(Br)cc1,1.24
3,Cc1ccccc1NC(=O)NCCc1nc2ccccc2[nH]1,-0.0805
4,CC(C)(C)Nc1nc(N2CCCC2)nc(N2CCCC2)n1,-0.14
5,O=C(NC(=S)Nc1ccc(N2CCOCC2)cc1)c1cccc(Cl)c1,4.95 (active)
6,Cn1nnc(NC(=O)c2ccco2)n1,0.813
7,Cc1cc([N+](=O)[O-])ccc1-c1ccc(C2Nc3ccccc3C(=O)N2O)o1 (stereo not drawn),3.53 (active)
8,CCOC(=O)c1ccc(CNCc2ccccc2)cc1,-0.07
9,CCCCn1c(CN2CCN(c3ccc(F)cc3)CC2)nc2c1c(=O)n(C)c(=O)n2C,-0.751
10,CSc1nc(-c2ccccc2)nc(N)c1C(C)=O,-0.0854
11,CC1=C(C(=O)OC(C)C)C(c2cccs2)C(C(=O)OC(C)C)=C(C)N1,-0.281
12,Cc1ccc(C2=[N+]([O-])C3(CCCCC3=O)N(O)C2(C)C)cc1 (stereo not drawn),0.0871
13,Cc1ccccc1NC(=S)c1nc2ccccc2[nH]1,10.9 (active)
14,Cc1sc2nc(C3CC3)nc(SCC(=O)N3c4ccccc4CC3C)c2c1C (stereo not drawn),-0.291
15,O=[N+]([O-])c1cccc(-c2nnc(-c3ccc4c(c3)OCO4)o2)c1,-0.286
16,COc1ccc(C2/C(=C(/O)c3ccccc3)C(=O)C(=O)N2CO)cc1 (stereo not drawn),0.305
17,S=c1[nH]cnc2scc(-c3ccccc3)c12,13.1 (active)
18,CNc1nc(SCc2ccccc2Cl)nc2c1CCCC2,-0.358
19,CCC(C)c1ccc(O)c(NC(=O)c2ncn[nH]2)c1 (stereo not drawn),-0.374
20,O=C(CCC1CCCC1)NC1CCCCC1,-0.0138
21,CCCN(CC1CC1)C(=S)Nc1ccc(Oc2ccccc2)cc1,3.7 (active)
22,CCOC(=O)Cc1csc(NC(=O)CC)n1,1.77

row,Compound,z-score
1,CCOC(=O)CC(=O)CSc1nc2c(cc1C#N)CCCCC2,1.09
2,Clc1ccc(/C=N/Nc2nc(Cl)nc3ccccc23)cc1,2.24
3,COC(=O)C1C2C=CC3(CN(Cc4ccco4)C(=O)C13)O2 (stereo not drawn),0.49
4,CCc1ccccc1NC(=O)CSc1nc2c(c(-c3ccco3)c1C#N)CCCC2,0.16
5,c1ccc2c(c1)ncn2CCC1CCCCC1,0.093
6,N#CCCn1c(SCC(=O)Nc2ccc(N3CCOCC3)cc2)nc2ccccc21,2.51
7,CCOC(=O)/C=C/C(=O)Nc1ccccc1-c1ccccc1NC(=O)/C=C/C(=O)OCC,-0.138
8,CC(C)Oc1ccc(/C(O)=C2/C(=O)C(=O)N(CCCn3ccnc3)C2c2cccnc2)cc1 (stereo not drawn),-0.0218
9,Cc1cccc(CCNC(=O)C2CCC(CNc3c(N4CCCC4)c(=O)c3=O)CC2)c1 (stereo not drawn),-0.262
10,CCc1ccc(NCc2nc3ccccc3c(=O)[nH]2)cc1,-0.644
11,O=[N+]([O-])c1cc(/C=N/N2CCN(C3c4ccccc4-c4ccccc43)CC2)ccc1Cl,0.148
12,CCOc1ccc(C2NC(=O)c3n[nH]c(C)c32)cc1 (stereo not drawn),0.931
13,Cc1ccccc1-c1nc(CN2CCC(C(=O)NCCCN3CCOCC3)CC2)c(C)o1,-0.636
14,S=c1[nH]nc(-c2ccccn2)n1/N=C/c1ccc(Br)s1,5.6 (active)
15,COc1ccc(N(CC(=O)NCc2cccc(OC)c2)S(=O)(=O)c2c(C)noc2C)cc1,-0.199
16,COc1ccc(CCCC(=O)NC2CCCCC2)cc1,-0.301
17,CN1C(=O)CSC1=NCC12CC3CC(CC(C3)C1)C2,-0.123
18,O=C(CSCc1ccccc1)N=Nc1c(O)[nH]c2ccccc12,6.08 (active)
19,O=C(Cc1ccccc1)N/N=C/c1cccn1-c1ccc([N+](=O)[O-])cc1,3.83 (active)
20,N#C/C(=C\c1cn(CCOc2ccccc2F)c2ccccc12)C(=O)NCc1cccs1,-0.0588
21,CN1CCN(c2ccccc2NC(=O)COc2ccccc2)CC1,-0.109
22,CN(C)c1nc2ccccc2c(N)c1-c1ccccc1,3.06 (active)

row,Compound,z-score
1,O=c1[nH]c2cccnc2n1Cc1ccco1,0.26
2,COC(=O)c1cccc(NC(=O)c2cnoc2C)c1,-0.126
3,COCC(C)n1c(SCC(=O)NC(=O)Nc2ccc3c(c2)OCCO3)nc2ccccc2c1=O (stereo not drawn),-1.25
4,CCOC(=O)C=Nc1c(N)n(C)c(=O)n(C)c1=O,2.44
5,CCN(CC)c1ccc(C(=O)N/N=C(\C)c2ccc(OC)c(OC)c2)cc1,0.585
6,c1ccc(-n2c(SCc3nc(-c4cccs4)no3)nnc2-c2ccco2)cc1,-1.55
7,Cc1cc(C(=O)CSc2n[nH]c(N)n2)c(C)n1-c1cccc(F)c1,-1.69
8,C=C(C)C1CC=C(CN2CCC(C(=O)OCC)CC2)CC1 (stereo not drawn),0.503
9,CNC(=S)NNC(=O)Cc1ccc(O)cc1,0.306
10,O=C(COC(=O)CCc1nc2ccccc2s1)Nc1ncc(Cl)cc1Cl,-0.33
11,COc1cc(C(=O)N(Cc2ccco2)Cc2cc3ccccc3[nH]c2=O)cc(OC)c1OC,-0.671
12,Cc1c(NC(=O)C(C)OC(=O)c2cccs2)c(=O)n(-c2ccccc2)n1C (stereo not drawn),0.0558
13,Cc1ccc(C)c(NC(=S)NNC(=O)c2csc3c2CCC(C)C3)c1 (stereo not drawn),13.8 (active)
14,COCCNC(=O)c1cc(-c2cccc(OC)c2)on1,-0.215
15,Cc1csc(N(C(=O)c2cccc(S(=O)(=O)N3CCCC3)c2)c2ccccc2)n1,-0.475
16,Cc1ccc(C(=O)c2cn[nH]c2-c2cc(Cl)ccc2O)cc1,-0.48
17,O=C(NC(=S)NC1CCCCCCCCCCC1)c1cccnc1,-0.0629
18,Cc1ccc(-n2c(N)c(C(=O)N3CCN(C)CC3)sc2=S)cc1,0.948
19,CC1(C)Cc2c(ccc3ccccc23)C(NNC(=O)c2cccnc2)=N1,0.408
20,CCN(CC)S(=O)(=O)c1ccc(N2CCOCC2)c(NS(=O)(=O)c2ccc(C)cc2)c1,-0.152
21,COC(=O)c1cc(OC)c(OC)cc1NC(=O)c1cc(-c2ccccc2)nc2ccccc12,-0.917
22,CCn1c(NC(=S)Nc2ccccc2)nc2ccccc21,15.2 (active)

row,Compound,z-score
1,CCCCn1c(CN(C)Cc2ccccc2)nc2c1c(=O)n(C)c(=O)n2C,0.165
2,CCC(C)n1c(=S)[nH]c2c(sc3ccc([N+](=O)[O-])cc32)c1=O (stereo not drawn),9.11 (active)
3,COC(=O)c1cc(=O)n(CCc2ccc(OC)cc2)c(=Nc2ccc(F)c(Cl)c2)s1,9.49 (active)
4,CN(C)c1cccc(C(=O)Nc2ccc3nc4n(c(=O)c3c2)CCCCC4)c1,-0.303
5,CC(=O)c1ccc(OCC(O)CN2C(C)CCCC2C)cc1 (stereo not drawn),-0.288
6,CCN1CCN(C(=O)c2ccc(Sc3ccccc3Cl)c([N+](=O)[O-])c2)CC1,0.195
7,CN(Cc1ccccc1)C(=O)CN(C1CCCCC1)S(C)(=O)=O,0.423
8,CCCOc1ccc(N2C(=O)CC(SC(=NC)Nc3ccc(F)cc3)C2=O)cc1 (stereo not drawn),-0.0553
9,CCOCCCNCC(=O)NC1(C)C2CCC(C2)C1(C)C (stereo not drawn),-0.581
10,COc1ccc(N2CCN(S(=O)(=O)c3cccc(C(F)(F)F)c3)CC2)cc1,-0.0298
11,COCCn1c(=S)[nH]c2cc(C(=O)N3CCN(c4ccccc4OC)CC3)ccc2c1=O,-0.495
12,CCOc1cc(C)c(S(=O)(=O)Nc2ccc(F)cc2)cc1C,0.564
13,CCN1CCN(C(=O)C(C)N(c2ccc(C)cc2)S(C)(=O)=O)CC1 (stereo not drawn),1.05
14,CNC(=O)CN1C(=O)CSc2ncccc21,0.227
15,Cc1ccsc1C(=O)OCC(=O)N1CC(=O)Nc2ccccc21,-0.081
16,O=C(COc1cccnc1[N+](=O)[O-])Nc1cccc(S(=O)(=O)N2CCCCC2)c1,-0.289
17,CCOc1cc(CNCCc2ccc(S(N)(=O)=O)cc2)ccc1OCC(=O)NC1CCCCC1,0.417
18,CCN(CC)S(=O)(=O)c1cc(Br)c(C)cc1OC,-0.159
19,Cc1cc(C)c2c(N)c3ccccc3nc2n1,-0.0162
20,COc1ccccc1-n1cnnc1SCC(=O)N1CC(=O)Nc2ccccc21,-0.0356
